Where “and” joins values, the source holds several entries; their conditions need not be identical. Equal values may be shown once. This is part of a sample that, as a whole, favours compounds with a hit. Of some 83,000 tested, about 20% had one in any assay.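 Assay: single dose, 48 h. Readout: percent growth (0 = no net growth; negative = cell death). Active: <10.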 A number with no mark means an inactive call. Calls of active or inactive are those of the source.

The subject of the test is MDA-MB-468 breast. The experiment in a line: NCI-60 one-dose screen, 48 h (100 = growth as untreated, 0 = no growth, -100 = all killed). Particulars: 10 µM unless noted.
Consider `Cc1ccc(S(=O)(=O)Oc2ccc3c4c(c(=O)oc3c2)CCCCC4)cc1`, for which the growth was 35.5%.

`COc1ccc(COc2cc3oc(=O)c4cc(C(C)O)ccc4c3cc2OC)cc1` (stereo not given): the growth is 41%.

Regarding `CNC(=O)c1cc(Oc2ccc(NC(=O)Nc3ccc(Cl)c(OC(C)C)c3)c(F)c2)ccn1`, the growth is 11.8%.

Turning to `CC(=O)Oc1ccccc1C(=O)Nc1ncc([N+](=O)[O-])s1`, the growth was 36.9%.

`CCOC(=O)C1=C(C)NC(C)=C(C(=O)OCC)C1(C)C`: the growth is 98.8%.

As for `Cc1[nH]c(C(=O)Nc2ccccc2OC2CCN(CCN3CCOCC3)CC2)c(Cl)c1Cl`, the growth was 91.6%.

On to `COc1cc(-c2nc3ccc(C)cc3[nH]2)ccc1OCC(=O)N=Nc1c(O)[nH]c2ccc(Cl)cc12`, for which the growth was -48.7% (active).

Turning to `COc1ccc(-c2nc3sc4c(c3c(=O)[nH]2)CCCCCC4)cc1`, the growth is 98.5%.

Turning to `Nc1n[nH]c2cccc(C#Cc3cccc(C(=O)Nc4cc(CN5CCOCC5)cc(C(F)(F)F)c4)c3)c12`, the growth was 89.7%.

For the compound `CCCCCCN(CCCCCC)CCC(O)c1ccc2ccccc2c1` (stereo not given), the growth was 18.6%.

In the case of `CC(C)=C1CCC(C)C/C1=N\N=C(N)N` (stereo not given), the growth was 101%.

For `C=CN(C)S(C)(=O)=O`, the growth was -3.6% (active).

Turning to `C1CCCCNCCC1`, the growth was 98.6%.

In the case of `CCCc1c(C)c2sc(=O)[nH]c2[nH]c1=O`, the growth was 99.4%.

Turning to `O=C(Nc1ccc2[nH]c3ccccc3c2c1)c1ccccc1Cl`, the growth was 44.8%.

Take `Cc1oc2c(C(=O)N/N=C\c3ccc(O)cc3O)c[nH]c2c1C`: the growth is -11.8% (active).

Regarding `C=CCc1nc2ccccc2s1`, the growth is -14.5% (active).

For `CCOc1cc(N)ccc1C(=O)NCCCN(CC)CC`, the growth is 85%.

`Cc1cc(N/N=C/c2nc(-c3ccc(Cl)cc3)oc2C)c2cc(Cl)ccc2n1`: the growth was -47.4% (active).

As to `Cc1n[nH]c(C)c1N=Nc1cccc2c1C(=O)c1ccccc1C2=O`, the growth was 96.2%.

Take `COc1cc(CN(c2ccc(C)cc2)C2OC(=O)c3ccccc32)cc(OC)c1OC` (stereo not given): the growth was 25%.

`CCCN=C(N)c1ccc(NC(=O)c2ccc(C(=O)Nc3ccc(C(N)=NCCC)cc3)cc2)cc1`: the growth is 67.1%.

For the compound `Cc1cc(C)c(C(=O)c2cccs2)c(C)c1`, the growth is 105%.

Regarding `C#C[C@]1(O)CC[C@H]2[C@@H]3CC=C4c5nc(Nc6ccc(OC)cc6OC)sc5CC[C@]4(C)[C@H]3CC[C@@]21C`, the growth was -6.78% (active).

For the compound `CC(C)(C)NC(=O)C(OC(=O)c1cccc(Cl)c1)c1ccc(Cl)cc1` (stereo not given), the growth is 87.9%.

Take `COc1ccc(-c2nc(SCC(=O)Nc3nc4ccc(C)cc4s3)[nH]c(=O)c2C#N)cc1OC`: the growth is 100%.

With `COc1ccc(-c2nc3cc(Cl)c(Cl)cc3n2CC(=O)N=Nc2c(O)[nH]c3ccccc23)cc1`, the growth was 60.6%.

For `COc1ncnc2[nH]cc(CN3CCN(c4ccc(F)cc4)CC3)c12`, the growth was 108%.

Take `CCN1C(=O)N(CC)C2C1N=C(SCc1ccc(Cl)cc1)N2/N=C/C=C/c1ccccc1OC` (stereo not given): the growth is 40.5%.

Consider `COc1cccc(CNc2ccc3ncnc(Nc4ccc(F)c(Cl)c4)c3c2)c1`, for which the growth is -19.6% (active).

For the compound `Cl[C@@H]1CCO[C@H](c2cc3ccccc3c3ccccc23)C1`, the growth was 93.4%.

In the case of `O=C(Nc1ncc(Cc2ccc(Cl)cc2)s1)c1ccc2c(c1)OCCO2`, the growth was 47.1%.

Regarding `Oc1c(Br)cc(Cl)cc1C(c1cc(Cl)cc(Br)c1O)C(Cl)(Cl)Cl`, the growth was -4.05% (active).

On to `COc1ccc(C(=O)C(O)c2ccc(OC)cc2)cc1` (stereo not given), for which the growth is 101% and 96.3%.

As for `O=C1C(c2ccccc2)C2C=CC(C2)N1O` (stereo not given), the growth is 98.9%.

In the case of `C[C@@H]1CCC2=C(CCC[C@]2(C)C(=O)O)[C@@]1(C)CCc1ccoc1`, the growth is 95.4%.

As to `COc1ccc(/C=C/c2n[nH]c3ccc(N4CCOC4=O)cc23)cc1`, the growth is -0.999% (active).

For the compound `Clc1ccc(C2=NN(c3ccccc3)[C@H](c3cn(-c4ccccc4)nc3-c3ccccc3)C2)cc1`, the growth was 109%.

With `COc1ccc(C(c2cc(OC)c(OC)c(OC)c2)N2CCCCC2)cc1` (stereo not given), the growth was 9.32% (active).

With `COc1ccc(C2=NN(C(C)=O)C(c3ccc(Oc4ccnc5cc(Cl)ccc45)c(OC)c3)C2)cc1` (stereo not given), the growth is 54%.

The record behind these values is PubChem BioAssay (NCI).
